Reference: PubChem BioAssay AID1463 (National Center for Advancing Translational Sciences (NCATS), 2008)
“And” between values parts separate entries of the source, which are not always exact repeats. Identical values can stand only once. Among all 280,000 compounds or so, about 2,600 (0.93%) were called active. Entries that show only a call come without a potency. About 8% were inconclusive and are not listed. This is one part of a sample in which actives are shown more often than they occur. Calls come from the whole dose curve; as a rule, active = well fitted curve in the direction sought with a large enough effect; inconclusive = small, poorly fitted or top-dose-only effect; inactive = flat fitted curve, though single readings scatter.

assay: Counterscreen qHTS for Inhibitors of Tau Fibril Formation, Fluorescence Polarization; settings: tau K18 P301L (four-repeat tau fragment) Alexa594 fluorescence, heparin fibrillization; series mostly up to 57.7 µM; note: nearly all actives have a fitted effect of over 55% in size
From the text: NIH Molecular Libraries Probe Production Network [MLPCN]
NIH Chemical Genomics Center [NCGC]
Assay Provider: Carlo Ballatore, University of Pennsylvania
The microtubule-associated protein tau is an abundant protein in the axons of neurons that stabilizes microtubules. With its ability to modulate microtubule dynamics, tau contributes directly or indirectly, to key structural and regulatory cellular functions. Particularly important is the influence tau exerts on axonal transport, which allows signaling molecules, trophic factors and other essential cellular constituents to travel along the axons. Under pathological conditions, tau becomes sequestered into insoluble aggregates called neurofibrillary tangles. This phenomenon is believed to have pathological consequences by promoting axonal transport deficits that ultimately lead to synaptic dysfunction and neuronal loss. To identify inhibitors of tau aggregation, a heparin-induced tau fibril formation assay was used that employed a recombinantly expressed fragment of tau, K18 (Q242-E372), bearing a P301L mutation (Gustke et al. 1994; Hong et al. 1998). […] Total fluorescence (555 nm excitation and 632 nm emission) was measured to identify fluorescent or absorbent compounds at this wavelength. Such compounds may be artifacts that interfere with the Alexa 594 Tau fluorescence polarization assay.
Gustke, N., B. Trinczek, et al. (1994). "Domains of tau protein and interactions with microtubules." Biochemistry 33(32): 9511-22.
Hong, M., V. Zhukareva, et al. (1998).
Li, W. and V. M. Lee (2006). "Characterization of two VQIXXK motifs for tau fibrillization in vitro." Biochemistry 45(51): 15692-701.
von Bergen, M., S. Barghorn, et al. (2001). "Mutations of tau protein in frontotemporal dementia promote aggregation of paired helical filaments by enhancing local beta-structure." J Biol Chem 276(51): 48165-74.
NCGC Assay Protocol Summary:
For screening, 2 uL/well human K18 P301L (15 uM unlabeled and 0.24 uM Alexa 594-labeled tau final concentrations) in reagent buffer (100 mM sodium acetate pH 7) was dispensed into black solid 1536-well plates (Grenier) using a solenoid-based dispenser. Following transfer of 23 nL compound or DMSO vehicle by a pin tool, 2 uL/well heparin (20 uM final concentration) in reagent buffer was added and the plate centrifuged 15 s at 1000 RPM. Plates were incubated 6 hr at 37 C and then 1 uL/well ThT (30 uM final concentration) was added. After a 1 hr ambient incubation, the plates were read by an Envision (Perkin Elmer) to monitor Alexa 594 FP (555 nm excitation and 632 nm emission).
Keywords: NIH Roadmap, MLPCN, MLI, MLSMR, NCGC, qHTS, tau, tauopathies, Alzheimer's disease, fibril, neurodegeneration, aggregation
Potency is the fitted concentration of half-maximal effect; tags give direction and shape of the fitted curve or compound fluorescence and quenching.

Q: With `O=C(OCC1O[C@@H](OC(=O)c2cc(O)c(O)c(O)c2)[C@@H](OC(=O)c2cc(O)c(O)c(O)c2)[C@@H](OC(=O)c2cc(O)c(O)c(O)c2)[C@@H]1OC(=O)c1cc(O)c(O)c(O)c1)c1cc(O)c(O)c(O)c1` (stereo not given in full) as the molecule, how does the Potency read?
A: The Potency was 10 µM [quencher] (active).

Q: With `COc1ccccc1-c1[se]c2ccccc2c1I` as the molecule, how does the Potency read?
A: Its Potency is “inactive”.

Q: For `CN(C)C1C(=O)C(C(N)=O)=C(O)[C@@]2(O)C(=O)C3=C(O)c4c(O)cccc4[C@@](C)(O)C3C[C@@H]12` (stereo not given in full), which Potency is on record?
A: Its Potency is “inactive”.

Q: With `CCCN(C/C=C/I)C1CCc2ccc(O)cc2C1` (stereo not given) as the molecule, how does the Potency read?
A: Its Potency is “inactive”.

Q: With `CC(C)(C)c1ccc(S(=O)(=O)Nc2ccc(O)c(Sc3nc4ccccc4s3)c2)cc1` as the molecule, how does the Potency read?
A: The Potency was 8.91 µM [quencher] (active).

Q: With `N#CC(C#N)=Cc1cc(O)c(O)c([N+](=O)[O-])c1` as the molecule, how does the Potency read?
A: The Potency was “inactive”.

Q: With `CC[C@@H]1CN2CC[C@@H]1C[C@H]2[C@H](O)c1ccnc2ccc(OC)cc12` as the molecule, how does the Potency read?
A: Its Potency is “inactive”.

Q: Which Potency does the source give for `c1ccc2sc(SNC3CCCCC3)nc2c1` here?
A: The Potency was “inactive”.

Q: For `CC(=O)c1c(O)c(C)c(O)c(Cc2c(O)c3c(c(C(=O)/C=C/c4ccccc4)c2O)OC(C)(C)C=C3)c1O`, which Potency is on record?
A: Its Potency is 15.8 µM [quencher] (active) and 12.6 µM [quencher] (active).

Q: Which Potency does the source give for `C=CCN1CCC2(C)c3cc(O)ccc3CC1[C@@H]2C` (stereo not given in full) here?
A: The Potency was “inactive”.

Q: Which Potency does the source give for `CO[C@@H]1C[C@@H](C[C@H]2CC[C@H](C)[C@@H]([C@@H](C)C(=O)O)O2)O[C@]2(O[C@](C)([C@H]3CC[C@@](C)(C4OC([C@H]5O[C@@](O)(CO)[C@H](C)C[C@@H]5C)C[C@@H]4C)O3)C[C@H]2C)[C@@H]1C` (stereo not given in full) here?
A: The Potency was “inactive”.

Q: For `COC1CC(OC2CC[C@@]3(C=O)C4CC[C@]5(C)C(C6=CC(=O)OC6)CC[C@@]5(O)C4CC[C@]3(O)C2)OC(C)C1O` (stereo not given in full), which Potency is on record?
A: The Potency was “inactive”.

Q: Which Potency does the source give for `CN(C)[C@@H]1C(=O)C(C(N)=O)=C(O)[C@@]2(O)C(=O)C3=C(O)c4c(O)cccc4[C@@](C)(O)C3CC12` (stereo not given in full) here?
A: Its Potency is “inactive”.

Q: For `CCCCCCCCCCCCCC(=O)O[C@@H]1[C@@H](C)[C@@]2(O)[C@@H](C=C(CO)C[C@]3(O)C(=O)C(C)=C[C@@H]23)[C@@H]2C(C)(C)[C@]12OC(C)=O`, which Potency is on record?
A: The Potency was “inactive”.

Q: Which Potency does the source give for `CC[C@]1(O)C(=O)OCc2c1cc1n(c2=O)Cc2cc3ccccc3nc2-1` here?
A: The Potency was “inactive”.
